Results published in PubChem BioAssay (EPA / NIEHS).
Values joined by “and” are separate entries in the source; they are usually repeats but may differ in a detail not shown here. Equal values may be shown once. Records with an inconclusive call do not appear. A structure can be active in one record and inactive in another. Active and inactive are the calls of the source. Rule for the calls, unless noted: active = hit-call score of the fitted dose curve at least 0.9, where 1 is the maximum; inactive = score below 0.9.

Assays:
[1] = molecular target: Nuclear respiratory factor 1 (Homo sapiens) (UniProt Q16656); test: ATG_NRF1_CIS: Attagene CIS-FACTORIAL HepG2 Assay for human Nuclear Respiratory Factor 1 (NRF1) Orphan Gene (AID 2282987); details: HepG2 NRF1 cis-element reporter, Attagene multiplex; actives raise or lower the signal
Procedure, shortened: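 Transcriptional reporter readout, one component of a 52-endpoint multiplexed HepG2 panel. Exposure 24 h; mRNA detected via RT-PCR and fluorescent capillary electrophoresis; fitting in both directions against DMSO.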

[2] = ATG_NFI_CIS: Attagene CIS-FACTORIAL HepG2 Assay for human Nuclear Factor I (NFI) (AID 2282989); details: HepG2 cis-regulatory reporter, NFI response element transcription; actives raise or lower the signal
Procedure, shortened: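 Reporter transcripts were measured by RT-PCR with fluorescent primer extension and capillary electrophoresis 24 h post-treatment. HepG2 cells carried transiently transfected cis-regulated reporter constructs reporting endogenous factor activity; gain or loss fitted against DMSO baseline.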

[3] = molecular target: Myc proto-oncogene protein (Homo sapiens) (UniProt P01106); test: ATG_Myc_CIS: Attagene CIS-FACTORIAL HepG2 Assay for human Myelocytomatosis (Myc) Proto-Oncogene Transcription Factor (AID 2282990); details: HepG2, Attagene cis-reporter transcription factor activity; actives raise or lower the signal
Procedure, shortened: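 Fluorescence intensity of reporter-specific cDNA fragments, separated by capillary electrophoresis, gives the signal. Transfected HepG2 cells carrying cis-promoter reporter constructs are incubated with compound for 24 h; DMSO serves as baseline.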

[4] = ATG_NF_kB_CIS: Attagene CIS-FACTORIAL HepG2 Assay for human Nuclear Factor Kappa B (NF-kB) (AID 2282991); details: HepG2 Attagene cis-factorial NF-kB reporter mRNA; actives raise or lower the signal
Procedure, shortened: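 HepG2, transient multi-reporter transfection, cis promoter elements (endogenous TFs). 24 h exposure. Total RNA → RT → PCR → 6-FAM label → HpaI → CE. Gain/loss vs DMSO.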

[5] = ATG_NRF2_ARE_CIS: Attagene CIS-FACTORIAL HepG2 Assay for human Nuclear Factor Erythroid 2 Related Factor 2 (NFR2) response to Antioxidant Response Elements (ARE) (AID 2282992); details: HepG2 Attagene ARE/NRF2 reporter, transcription factor activity; actives raise or lower the signal;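 note: reporter mRNA level measured by RT-PCR and capillary electrophoresis fluorescence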
Procedure, shortened: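 HepG2 cells transiently transfected with multiplexed cis-regulated reporter transcription units measure endogenous transcription factor activity. Reporter mRNA at 24 h is quantified by RT-PCR, fluorescent labelling and capillary electrophoresis, with bidirectional fitting relative to DMSO.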

[6] = ATG_Oct_MLP_CIS: Attagene CIS-FACTORIAL HepG2 Assay for human Octamer-Binding Transcription Factor (Oct) (AID 2282993); details: HepG2 Attagene cis-factorial Oct reporter, mRNA; actives raise or lower the signal
Procedure, shortened: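 Readout is reporter transcript level from RT-PCR with fluorescent primer extension and capillary electrophoresis, fitted in both directions against DMSO. Transfected HepG2 reporter units report endogenous factor activity after 24 h dosing.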

[7] = molecular target: Cellular tumor antigen p53 (Homo sapiens) (UniProt P04637); test: ATG_p53_CIS: Attagene CIS-FACTORIAL HepG2 Assay for human p53 Transcription Factor (AID 2282994); details: HepG2 p53 cis-element reporter, Attagene mRNA; actives raise or lower the signal
Procedure, shortened: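 HepG2 cells transiently transfected with multiplexed cis-regulated reporter transcription units read endogenous TF activity. After 24 h compound exposure, reporter mRNA was quantified by RT-PCR, fluorescent labelling, HpaI digestion and capillary electrophoresis; bidirectional fits versus DMSO baseline.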

[8] = BSK_3C_TissueFactor: BioMAP Diversity Plus: 3C Assay for Tissue Factor Biomarker Activity (AID 2282997); details: BioMAP 3C HUVEC, tissue factor biomarker readout; actives raise or lower the signal
Procedure, shortened: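 Values derive from bidirectional curve fitting against DMSO of Tissue Factor ELISA signals, taken 24 h after dosing primary human umbilical vein endothelial cells.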

[9] = BSK_3C_uPAR: BioMAP Diversity Plus: 3C Assay for Urokinase-type plasminogen activator receptor (uPAR) Biomarker Activity (AID 2282998); details: BioMAP 3C HUVEC, uPAR biomarker ELISA; actives raise or lower the signal
Procedure, shortened: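 Cell-surface uPAR on HUVEC (3C system) read by ELISA at 24 h post-treatment, with DMSO as baseline and fitting in both directions. Parallel cultures stained with SRB to flag overt cytotoxicity.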

[10] = BSK_3C_VCAM1: BioMAP Diversity Plus: 3C Assay for Vascular cell adhesion molecule 1 (VCAM1) Biomarker Activity (AID 2282999); details: BioMAP 3C HUVEC, VCAM1 ELISA, cytokine-stimulated; actives raise or lower the signal
Procedure, shortened: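 Human umbilical vein endothelial cells (3C system), biomarker read by ELISA 24 h after dosing; bidirectional fit against DMSO baseline. Cytotoxicity tracked by SRB total-protein staining in parallel cultures at biomarker time.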

[11] = BSK_4H_Eotaxin3: BioMAP Diversity Plus: 4H Assay for Eotaxin 3 Biomarker Activity (AID 2283000); details: primary human endothelial cells (HUVEC); actives raise or lower the signal
Procedure, shortened: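 Endothelial primary cells (human umbilical vein) exposed to compound for 24 h. ELISA detection of Eotaxin-3.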

[12] = molecular target: human Peroxisome Proliferator-activated Receptor delta (PPARd), PPARD (gene 5467) (UniProt Q03181); test: ATG_PPARd_TRANS: Attagene TRANS-FACTORIAL HepG2 Assay for human Peroxisome Proliferator-activated Receptor delta (PPARd) (AID 2283002; active = hit-call score of the fitted dose curve at least 0.9, where 1 is the maximum)
Procedure, shortened: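 Fluorescence from capillary electrophoresis of labelled RT-PCR reporter fragments gives the signal; DMSO sets baseline. Cells: HepG2 transiently carrying GAL4-UAS reporter units plus chimeric nuclear receptor-Gal4 proteins, exposed to chemicals for 24 h.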

[13] = read-out: Intercellular Adhesion Molecule 1 (ICAM1), ICAM1 (gene 3383); test: BSK_3C_ICAM1: BioMAP Diversity Plus: 3C Assay for Intercellular Adhesion Molecule 1 (ICAM1) Biomarker Activity (AID 2283003); details: primary human endothelial cells (HUVEC); actives raise or lower the signal
Procedure, shortened: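 Human vascular endothelial primary cells, 3C conditions, 24 h treatment. ICAM-1 by ELISA.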

[14] = BSK_3C_Proliferation: Cell Proliferation Assessment in the BioMAP Diversity Plus: 3C Assay (AID 2283006); details: primary human endothelial cells (HUVEC);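 note: potency may reflect either rise or fall in cell number versus DMSO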
Procedure, shortened: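 Proliferation of human vascular endothelial primary cells after 48 h dosing, quantified as SRB-stained protein at 560 nm relative to DMSO.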

[15] = molecular target: Peroxisome proliferator-activated receptor gamma (Homo sapiens) (UniProt P37231); test: ATG_PPARg_TRANS: Attagene TRANS-FACTORIAL HepG2 Assay for human Peroxisome Proliferator-activated Receptor-gamma (PPARg) (AID 2283007; active = hit-call score of the fitted dose curve at least 0.9, where 1 is the maximum)
Procedure, shortened: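 Multiplexed reporter transcription units in HepG2, 24 h dosing, reporter transcripts quantified by fluorescent RT-PCR and capillary electrophoresis. Increase over DMSO scored.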

[16] = molecular target: human Peroxisome Proliferator-activated Receptor alpha (PPARa), PPARA (gene 5465) (UniProt Q07869); test: ATG_PPARa_TRANS: Attagene TRANS-FACTORIAL HepG2 Assay for human Peroxisome Proliferator-activated Receptor alpha (PPARa) (AID 2283001; active = hit-call score of the fitted dose curve at least 0.9, where 1 is the maximum)
Procedure, shortened: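 Measures transcriptional activity of an exogenous chimeric PPARa-Gal4 protein in transiently transfected HepG2 cells after 24 h dosing. Reporter mRNA quantified via RT-PCR and capillary electrophoresis; DMSO served as negative control.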

[17] = molecular target: human Retinoic Acid Receptor beta (RARb), RARB (gene 5915) (UniProt P10826); test: ATG_RARb_TRANS: Attagene TRANS-FACTORIAL HepG2 Assay for human Retinoic Acid Receptor beta (AID 2283004; active = hit-call score of the fitted dose curve at least 0.9, where 1 is the maximum)
Procedure, shortened: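 HepG2, transient MRTU transfection, NR–Gal4 chimera, 24 h treatment; RT-PCR plus CE fluorescence detection of reporter mRNA; gain of signal vs DMSO.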

[18] = molecular target: Retinoic acid receptor alpha (Homo sapiens) (UniProt P10276); test: ATG_RARa_TRANS: Attagene TRANS-FACTORIAL HepG2 Assay for human Retinoic Acid Receptor alpha (RARa) (AID 2283005; active = hit-call score of the fitted dose curve at least 0.9, where 1 is the maximum;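 for AC50: potency for increased reporter signal meaning RARa activation over DMSO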)
Procedure, shortened: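 HepG2 transiently transfected with multiplex GAL4-UAS reporter units including a human RARa–GAL4 chimera; 24 h compound exposure. Reporter mRNA quantified by RT-PCR, 6-FAM labeling and capillary electrophoresis; gain of signal versus DMSO.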

[19] = molecular target: Nuclear receptor subfamily 1 group I member 2 (Homo sapiens) (UniProt O75469); test: ATG_PXR_TRANS: Attagene TRANS-FACTORIAL HepG2 Assay for human Pregnane X Receptor (PXR) (AID 2283008; active = hit-call score of the fitted dose curve at least 0.9, where 1 is the maximum)
Procedure, shortened: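 HepG2 cells transiently transfected with multiple reporter units, here a PXR-GAL4 chimera driving a GAL4-UAS reporter; 24 h compound exposure. Reporter mRNA measured by RT-PCR, FAM labelling and capillary electrophoresis; gain of signal fitted against DMSO baseline.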

[20] = molecular target: human Retinoic Acid Receptor gamma (RARg), RARG (gene 5916) (UniProt P13631); test: ATG_RARg_TRANS: Attagene TRANS-FACTORIAL HepG2 Assay for human Retinoic Acid Receptor gamma (RARg) (AID 2283009; active = hit-call score of the fitted dose curve at least 0.9, where 1 is the maximum;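 for AC50: AC50 is for reporter induction above DMSO meaning RARg activation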)
Procedure, shortened: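 HepG2, RARg-GAL4 TRANS system, 24 h exposure; reporter mRNA by RT-PCR + CE fluorescence; increase over DMSO.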

Measured: AC50

human Peroxisome Proliferator-activated Receptor delta (PPARd), PPARD (gene 5467), sequence (Q03181 whole entry, looked up, the tested form may be a part): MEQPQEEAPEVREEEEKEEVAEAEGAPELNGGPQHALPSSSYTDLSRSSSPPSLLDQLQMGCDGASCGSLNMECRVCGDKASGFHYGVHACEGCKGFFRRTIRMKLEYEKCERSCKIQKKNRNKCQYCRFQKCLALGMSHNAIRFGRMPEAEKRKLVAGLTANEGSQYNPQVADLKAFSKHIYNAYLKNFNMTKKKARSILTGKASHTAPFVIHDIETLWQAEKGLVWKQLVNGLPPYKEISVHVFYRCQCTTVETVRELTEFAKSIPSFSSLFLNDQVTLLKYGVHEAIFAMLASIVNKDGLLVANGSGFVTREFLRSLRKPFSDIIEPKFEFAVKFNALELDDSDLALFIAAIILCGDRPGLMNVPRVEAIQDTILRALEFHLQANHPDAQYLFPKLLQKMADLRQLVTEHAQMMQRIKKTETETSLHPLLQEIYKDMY
Nuclear receptor subfamily 1 group I member 2 (Homo sapiens), sequence (O75469 whole entry, looked up, the tested form may be a part): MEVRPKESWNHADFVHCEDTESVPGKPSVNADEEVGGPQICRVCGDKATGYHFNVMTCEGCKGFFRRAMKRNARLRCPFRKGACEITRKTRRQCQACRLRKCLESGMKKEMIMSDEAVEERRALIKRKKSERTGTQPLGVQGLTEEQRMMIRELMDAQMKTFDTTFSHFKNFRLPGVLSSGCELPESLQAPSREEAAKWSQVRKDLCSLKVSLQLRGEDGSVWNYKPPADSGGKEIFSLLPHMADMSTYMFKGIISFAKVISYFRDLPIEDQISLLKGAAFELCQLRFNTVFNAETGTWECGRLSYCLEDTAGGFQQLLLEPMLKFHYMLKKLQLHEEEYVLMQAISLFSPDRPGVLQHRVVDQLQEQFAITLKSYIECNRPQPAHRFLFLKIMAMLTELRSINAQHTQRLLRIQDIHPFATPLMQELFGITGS
Cellular tumor antigen p53 (Homo sapiens), sequence (P04637 whole entry, looked up): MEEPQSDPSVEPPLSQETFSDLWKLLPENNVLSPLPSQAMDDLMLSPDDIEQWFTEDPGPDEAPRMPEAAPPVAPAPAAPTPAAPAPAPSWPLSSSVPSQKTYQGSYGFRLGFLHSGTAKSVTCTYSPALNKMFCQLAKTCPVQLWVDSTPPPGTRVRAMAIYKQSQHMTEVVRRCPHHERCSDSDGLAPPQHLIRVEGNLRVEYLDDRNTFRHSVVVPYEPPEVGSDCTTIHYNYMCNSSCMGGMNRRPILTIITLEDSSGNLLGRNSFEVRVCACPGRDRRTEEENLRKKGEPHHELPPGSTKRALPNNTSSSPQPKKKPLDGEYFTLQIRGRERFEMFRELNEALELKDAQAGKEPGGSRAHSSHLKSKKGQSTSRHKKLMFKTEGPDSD
human Peroxisome Proliferator-activated Receptor alpha (PPARa), PPARA (gene 5465), sequence (Q07869 whole entry, looked up, the tested form may be a part): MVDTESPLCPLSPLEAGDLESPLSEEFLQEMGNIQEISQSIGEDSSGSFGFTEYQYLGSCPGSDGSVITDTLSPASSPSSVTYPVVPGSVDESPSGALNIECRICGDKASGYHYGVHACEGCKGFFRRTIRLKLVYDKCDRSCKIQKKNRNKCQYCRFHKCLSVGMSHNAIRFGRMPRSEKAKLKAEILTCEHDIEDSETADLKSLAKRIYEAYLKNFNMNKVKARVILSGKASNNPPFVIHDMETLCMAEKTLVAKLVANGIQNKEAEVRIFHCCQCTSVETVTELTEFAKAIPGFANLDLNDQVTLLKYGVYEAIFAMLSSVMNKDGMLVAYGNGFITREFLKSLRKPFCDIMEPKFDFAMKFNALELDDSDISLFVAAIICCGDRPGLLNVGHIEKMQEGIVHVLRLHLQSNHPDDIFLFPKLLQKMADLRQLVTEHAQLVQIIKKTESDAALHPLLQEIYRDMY
Nuclear respiratory factor 1 (Homo sapiens), sequence (Q16656 whole entry, looked up): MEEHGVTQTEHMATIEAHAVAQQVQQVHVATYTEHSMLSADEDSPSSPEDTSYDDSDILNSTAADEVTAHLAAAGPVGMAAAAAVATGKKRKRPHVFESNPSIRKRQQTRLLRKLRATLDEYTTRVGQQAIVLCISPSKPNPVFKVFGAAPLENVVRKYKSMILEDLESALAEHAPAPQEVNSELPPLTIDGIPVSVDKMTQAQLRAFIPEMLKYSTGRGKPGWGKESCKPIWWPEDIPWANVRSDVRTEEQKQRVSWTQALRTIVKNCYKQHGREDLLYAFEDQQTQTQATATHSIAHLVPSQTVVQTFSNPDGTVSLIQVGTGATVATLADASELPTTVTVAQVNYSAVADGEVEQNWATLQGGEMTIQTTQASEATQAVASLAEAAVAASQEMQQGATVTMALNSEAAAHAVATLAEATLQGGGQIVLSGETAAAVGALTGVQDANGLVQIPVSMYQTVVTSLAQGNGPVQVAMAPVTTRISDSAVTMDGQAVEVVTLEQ
Peroxisome proliferator-activated receptor gamma (Homo sapiens), sequence (P37231 whole entry, looked up): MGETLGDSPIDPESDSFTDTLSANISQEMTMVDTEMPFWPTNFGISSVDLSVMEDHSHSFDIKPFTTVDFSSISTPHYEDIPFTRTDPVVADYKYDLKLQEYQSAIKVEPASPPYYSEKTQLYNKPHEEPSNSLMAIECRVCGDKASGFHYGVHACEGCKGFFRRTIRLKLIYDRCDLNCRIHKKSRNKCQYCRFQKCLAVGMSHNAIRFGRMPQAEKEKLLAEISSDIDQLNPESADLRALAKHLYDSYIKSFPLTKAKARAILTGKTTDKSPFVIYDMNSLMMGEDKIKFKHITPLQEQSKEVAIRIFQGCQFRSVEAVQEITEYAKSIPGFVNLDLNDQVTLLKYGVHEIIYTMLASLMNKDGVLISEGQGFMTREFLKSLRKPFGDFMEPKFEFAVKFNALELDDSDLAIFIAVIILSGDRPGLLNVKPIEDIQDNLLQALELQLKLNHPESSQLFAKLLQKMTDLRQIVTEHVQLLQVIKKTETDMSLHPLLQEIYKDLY
Myc proto-oncogene protein (Homo sapiens), sequence (P01106 whole entry, looked up, the tested form may be a part): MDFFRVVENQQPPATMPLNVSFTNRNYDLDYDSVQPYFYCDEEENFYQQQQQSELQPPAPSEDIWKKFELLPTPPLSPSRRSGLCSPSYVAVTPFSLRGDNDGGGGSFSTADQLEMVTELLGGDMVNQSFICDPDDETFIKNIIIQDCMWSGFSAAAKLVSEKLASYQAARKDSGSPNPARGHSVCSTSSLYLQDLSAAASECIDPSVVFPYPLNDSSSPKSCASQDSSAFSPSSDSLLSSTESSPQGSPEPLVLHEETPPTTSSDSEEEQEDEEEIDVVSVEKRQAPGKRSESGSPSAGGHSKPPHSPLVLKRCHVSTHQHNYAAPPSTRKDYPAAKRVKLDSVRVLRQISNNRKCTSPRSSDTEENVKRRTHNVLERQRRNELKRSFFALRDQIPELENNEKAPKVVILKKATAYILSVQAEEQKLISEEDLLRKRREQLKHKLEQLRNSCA
Retinoic acid receptor alpha (Homo sapiens), sequence (P10276 whole entry, looked up, the tested form may be a part): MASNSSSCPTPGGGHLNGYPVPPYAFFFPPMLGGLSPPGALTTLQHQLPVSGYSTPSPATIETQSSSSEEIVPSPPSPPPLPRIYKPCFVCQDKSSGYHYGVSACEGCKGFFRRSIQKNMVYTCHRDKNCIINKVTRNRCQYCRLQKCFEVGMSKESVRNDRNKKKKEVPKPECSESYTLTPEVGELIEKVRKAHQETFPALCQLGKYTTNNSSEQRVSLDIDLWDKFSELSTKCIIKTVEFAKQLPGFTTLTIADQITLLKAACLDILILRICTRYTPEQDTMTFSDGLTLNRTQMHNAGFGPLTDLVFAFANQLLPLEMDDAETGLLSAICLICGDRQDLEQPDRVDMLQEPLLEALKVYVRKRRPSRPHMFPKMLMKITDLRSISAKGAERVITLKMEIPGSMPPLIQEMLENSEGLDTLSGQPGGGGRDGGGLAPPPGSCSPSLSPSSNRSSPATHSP
human Retinoic Acid Receptor gamma (RARg), RARG (gene 5916), sequence (P13631 whole entry, looked up, the tested form may be a part): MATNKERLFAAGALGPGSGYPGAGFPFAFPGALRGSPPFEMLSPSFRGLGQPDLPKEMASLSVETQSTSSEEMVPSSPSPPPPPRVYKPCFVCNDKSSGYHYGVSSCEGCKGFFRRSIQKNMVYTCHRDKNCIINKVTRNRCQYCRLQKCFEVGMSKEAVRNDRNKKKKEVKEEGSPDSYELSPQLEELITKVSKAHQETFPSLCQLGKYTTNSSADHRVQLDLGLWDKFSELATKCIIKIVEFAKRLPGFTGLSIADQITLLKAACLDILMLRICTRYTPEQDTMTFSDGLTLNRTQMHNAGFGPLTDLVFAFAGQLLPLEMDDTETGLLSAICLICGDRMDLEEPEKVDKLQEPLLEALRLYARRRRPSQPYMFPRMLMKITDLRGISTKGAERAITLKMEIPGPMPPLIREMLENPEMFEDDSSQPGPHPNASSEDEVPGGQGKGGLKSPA
human Retinoic Acid Receptor beta (RARb), RARB (gene 5915), sequence (P10826 whole entry, looked up, the tested form may be a part): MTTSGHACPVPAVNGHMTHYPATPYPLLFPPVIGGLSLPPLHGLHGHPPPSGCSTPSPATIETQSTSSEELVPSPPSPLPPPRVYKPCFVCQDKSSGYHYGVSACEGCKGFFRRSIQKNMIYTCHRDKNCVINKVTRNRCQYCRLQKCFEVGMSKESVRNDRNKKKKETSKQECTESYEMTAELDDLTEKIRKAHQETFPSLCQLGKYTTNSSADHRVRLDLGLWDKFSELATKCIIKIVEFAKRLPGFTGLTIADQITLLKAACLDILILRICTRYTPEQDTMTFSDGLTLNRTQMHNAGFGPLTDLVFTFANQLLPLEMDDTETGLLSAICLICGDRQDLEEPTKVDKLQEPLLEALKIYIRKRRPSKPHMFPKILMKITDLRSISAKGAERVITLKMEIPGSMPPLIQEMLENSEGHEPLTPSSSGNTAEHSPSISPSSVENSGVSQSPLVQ

CC[C@H](c1ccc(O)cc1)[C@@H](CC)c1ccc(O)cc1
inactive: [1] | [2] | [3] | [4] | [6] | [7] | [12] | [15]
active: [5] 6.58 µM [middle of 4 runs] | [7] 17.5 µM | [8] 32.5 µM | [9] 21.7 µM | [10] 34.2 µM | [11] 27.6 µM | [13] 36.4 µM | [14] 15.9 µM

CCCCCCCCCCCCCC[N+](C)(C)C
inactive: [1] | [2] | [3] | [4] | [6] | [7] | [16] | [12] | [17] | [18] | [15] | [19] | [20]
active: [5] 5 µM and 6.55 µM | [6] 11.1 µM | [8] 5.43 µM | [9] 1.25 µM | [10] 4.71 µM | [11] 2.93 µM | [13] 7.59 µM | [18] 48.5 µM | [14] 1.73 µM | [15] 26.6 µM | [20] 36.6 µM

OCCC(F)(F)C(F)(F)C(F)(F)C(F)(F)C(F)(F)C(F)(F)C(F)(F)C(F)(F)F
inactive: [1] | [3] | [4] | [7] | [8] | [9] | [10] | [11] | [16] | [12] | [13] | [19]
active: [1] 242 µM | [2] 46 µM and 150 µM | [3] 150 µM | [4] 24.4 µM | [5] 24.6 µM and 37.3 µM | [6] 46.6 µM and 113 µM | [7] 150 µM | [8] 43.1 µM and 10.6 µM | [9] 19.5 µM and 16.5 µM | [10] 30 µM and 21.8 µM | [11] 46 µM and 14.9 µM | [13] 40.5 µM and 15.1 µM | [14] 12.7 µM and 17.4 µM and 19.9 µM
